Source: the supplement of paper PMC7156485
± gives the standard deviation of the averaged measurements.

What was measured:
Settings in all cases: concentration: 10 µM; 24 h
HCC1569 [1] = experiment: cell number relative to DMSO (% of DMSO); higher = more cells (less growth inhibition / toxicity)
In short: (§1)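 H1.0 nuclear intensity or cell number is stated as percent of the plate control, based on the median of replicates, and HCC1569 values were smoothed for positional effects. These came from HCC1569 and TDF cells treated with compounds at 10 µM for 24 h at 37 °C in triplicate, then fixed in 3.7% formaldehyde and stained with a rabbit anti-H1.0 antibody, an AlexaFluor 647 secondary and DAPI.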

TDF [2] = experiment: as above
In short: as §1

TDF [3] = experiment: H1.0 immunofluorescence intensity relative to DMSO (% of DMSO); higher = stronger H1.0 induction, active = 120 or more
In short: as §1

HCC1569 [4] = experiment: H1.0 immunofluorescence intensity relative to DMSO (% of DMSO); higher = stronger H1.0 induction, active = 140 or more
In short: as §1
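Wherever H1.0 immunofluorescence intensity relative to DMSO is given: TDF is a line of transformed human dermal fibroblasts of mesenchymal origin.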
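Wherever cell number relative to DMSO is given: TDF denotes transformed human dermal fibroblasts of mesenchymal origin.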

Row | SMILES | cell number (HCC1569 [1]) | cell number (TDF [2]) | H1.0 immunofluorescence intensity (TDF [3]) | H1.0 immunofluorescence intensity (HCC1569 [4])
1 | CC(C)[N+](C)(CCOC(=O)C1c2ccccc2Oc2ccccc21)C(C)C.[Br-] [Propantheline bromide] | 99.3 | 107 | 95.1 (inactive) | 96.9 (inactive)
2 | CCCCC(=O)O[C@]1(C(=O)CO)[C@@H](C)C[C@H]2[C@@H]3CCC4=CC(=O)C=C[C@]4(C)[C@@]3(F)[C@@H](O)C[C@@]21C | 96.4 | 106 | 87.6 (inactive) | 103 (inactive)
3 | CC1OC(n2cc(F)c(=O)[nH]c2=O)C(O)C1O (stereo not given) [Doxifluridine] | 88.3 | 107 | 98.3 (inactive) | 101 (inactive)
4 | CC(=O)Nc1ccc(NC(=S)NC(=O)c2ccc(C(C)(C)C)cc2)cc1 [p53 Activator (Tenovin-1)] | 96.5 | 91.1 | 104 (inactive) | 153 (active)
5 | CC(F)(F)CN1CCOc2c(nn(-c3ccccc3Cl)c2-c2ccc(Cl)cc2)C1=O | 104 | 101 | 93.5 (inactive) | 88.3 (inactive)
6 | CC(=O)OCC1OC([S-])C(OC(C)=O)C(OC(C)=O)C1OC(C)=O.CCP(CC)CC.[Au+] (stereo not given) [Auranofin] | 38 | 15.4 | 155 (active) | 146 (active)
7 | O=C(O)C=Cc1cnc[nH]1 [4-Imidazoleacrylic acid] | 101 | 107 | 97.2 (inactive) | 108 (inactive)
8 | CCN1CCCC1CNC(=O)c1cc(S(=O)(=O)CC)c(N)cc1OC (stereo not given) [Amisulpride] | 107 | 84.5 | 104 (inactive) | 96.7 (inactive)
9 | CC(N)C1CCC(C(=O)Nc2ccncc2)CC1.Cl.Cl.O (stereo not given) | 109 | 104 | 97.1 (inactive) | 102 (inactive)
10 | Nc1ccc2ncnc(NCCc3ccc(Oc4ccccc4)cc3)c2c1 [NF-kB Activation Inhibitor] | 66.3 | 70.7 | 106 (inactive) | 164 (active)
11 | CSc1nc(N)c2ncn(C3OC(COP(=O)([O-])OP(=O)([O-])OP(=O)([O-])[O-])C(O)C3O)c2n1.[Na+].[Na+].[Na+].[Na+] (stereo not given) [2-Methylthioadenosine triphosphate tetrasodium] | 102 | 109 | 93 (inactive) | 95.7 (inactive)
12 | CCCCCCCCCCCCCCC(O)C(O)C(CO)NC(C)=O (stereo not given) [C2 Phytoceramide] | 79.1 | 86.5 | 110 (inactive) | 101 (inactive)
13 | CCCCC1C(=O)N(c2ccccc2)N(c2ccccc2)C1=O [Phenylbutazone] | 101 ± 1.3 | 106 ± 10 | 93.7 (inactive) | 97.5 (inactive)
14 | NCCCC(O)(P(=O)([O-])O)P(=O)(O)O [Alendronate] | 106 | 102 | 94.3 (inactive) | 117 (inactive)
15 | NS(=O)(=O)c1ccc(N2CCN(CC[C@@H]3OCCc4ccccc43)CC2)cc1 | 101 | 102 | 99.4 (inactive) | 104 (inactive)
16 | CCCCCC=CCC(O)C=CC=CC=CC(O)CCCC(=O)O [5(S),12(R)-DIHETE all trans] | 99.8 | 97 | 99.7 (inactive) | 101 (inactive)
17 | CN1CCC(=C2c3ccccc3C=Cc3ccccc32)CC1 [Cyproheptadine] | 100 | 83.7 | 98.2 (inactive) | 108 (inactive)
18 | CS(=O)(=O)O.C[C@H](NCc1ccc(OCc2cccc(F)c2)cc1)C(N)=O | 99.7 | 102 | 97.6 (inactive) | 98.6 (inactive)
19 | CCc1cccc(N(C)C(N)=Nc2cccc3ccccc23)c1.Cl | 87.1 | 90 | 115 (inactive) | 95.9 (inactive)
20 | CNCC(O)c1ccc(O)c(O)c1.O=C(O)C(O)C(O)C(=O)O (single isomer, unassigned; (-)) [(-)-Epinephrine bitartrate] | 100 | 107 | 90.8 (inactive) | 82.3 (inactive)
21 | C=CCSC[C@H](N)C(=O)O [(2R)-3-(allylsulfanyl)-2-aminopropanoic acid] | 103 | 95.1 | 88.7 (inactive) | 90.1 (inactive)
22 | CCC1OC(=O)C(C)C(OC2CC(C)(OC)C(O)C(C)O2)C(C)C(OC2OC(C)CC(N(C)C)C2O)C(C)(OC)CC(C)C(=O)C(C)C(O)C1(C)O (stereo not given) [Clarithromycin] | 98.4 | 93 | 94.3 (inactive) | 94.6 (inactive)
23 | Nc1nc(Nc2ccccc2)nc2c1ncn2C1OC(CO)C(O)C1O (stereo not given) [2-Phenylaminoadenosine] | 101 | 100 | 90 (inactive) | 102 (inactive)
24 | CCCOc1ccc(C=C2SC(=O)NC2=O)cc1 [PIM1/2 Kinase Inhibitor VI] | 106 | 110 | 103 (inactive) | 98.1 (inactive)
25 | CCCC(=O)Oc1ccc2[nH]c(C(=O)c3cc4ccccc4[nH]3)cc2c1 [PDGF Receptor Tyrosine Kinase Inhibitor II] | 86.9 | 92.3 | 87.9 (inactive) | 165 (active)
